Test: binders of probe aFST on microarray, primary screen, stem cell growth factor project, biochemical, small-molecule microarray, fluorescence 635/667 (AID 1086);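 also: score merges 667 nm fluorescence with signal-to-noise of each printed compound spot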
Details: higher = more signal
For COCC(=C=CC[C@H](O)c1ccccc1OCCO)C[C@H](O)c1cc(Cl)cc(Cl)c1O, the composite z-score was 0.372.
C=CCC(OC(C)=O)[C@@H]1[C@@H](N(Cc2ccc(-c3ccccc3)cc2)C(=O)Cc2ccc(F)cc2)c2cc(OCCCO)ccc2N1C(=O)c1ccc(-c2ccccc2)cc1 (stereo not given in full) gave a composite z-score of 0.0621.
Work on COCCOC(=O)N1C(=O)[C@@]2(c3cc(C#CC4=CCCCC4)ccc31)[C@H](c1ccc(O)cc1)N1[C@H](c3ccccc3)[C@H](c3ccccc3)OC(=O)[C@H]1[C@@H]2C(N)=O yielded a composite z-score of 0.327.
For O=C1O[C@H](c2ccccc2)[C@H](c2ccccc2)N2[C@H]1[C@@H](C(=O)O)[C@]1(C(=O)Nc3ccc(C#CCCO)cc31)[C@H]2c1ccc(O)cc1, the composite z-score was 0.481.
O=C(NCc1ccccc1)[C@@]1(Cc2ccccc2)N=C(c2ccc(OCCCO)cc2)O[C@H]1c1ccccc1 gave a composite z-score of 1.07.
CCOC(=O)C[C@H]1[C@H](OC(=O)c2cc3ccccc3oc2=O)[C@@H](NC(=O)Cc2ccc(OC)cc2)c2cc(OCCCO)ccc2N1C(=O)c1ccccc1 showed a composite z-score of 0.164.
Compound COc1ccc([Si](C)(C)[C@H]2[C@H](CCO)O[C@@]3(C(=O)N(C)c4c(Br)cc(C)cc43)[C@@H]2C)cc1 has a composite z-score of 0.299.
Compound CN(C)C(=O)[C@@]1(Cc2ccccc2)N=C(c2ccc(OCCCO)cc2)O[C@H]1c1ccccc1N=[N+]=[N-] has a composite z-score of 1.69.
CC(=O)NCCCC[C@@H]1NC(=O)[C@@H]2C[C@H](C(=O)NCCCCCCNC(=O)CS)[C@H](c3cccc(OCCO)c3)N2C1=O gave a composite z-score of 0.414.
With CN(C)CCCNC(=O)[C@@]1(C)c2ccccc2C(=O)N(Cc2cc(F)cc(C(F)(F)F)c2)[C@H]1c1ccc(CO)cc1 the composite z-score was -0.641.
O=C1C[C@]2(c3ccc([N+](=O)[O-])cc3)C(=O)N(CCN3CCOCC3)c3cc(CO)ccc3[C@H]2N1C1CCCCC1 showed a composite z-score of 0.105.
Work on COC(=O)C=C(CC(O)c1cccc(Cl)c1)OC (stereo not given) yielded a composite z-score of 1.65.
Work on COc1ccc(CCN2C(=O)[C@@]3(c4ccc([N+](=O)[O-])cc4)CC(=O)N(C4CCCCC4)[C@@H]3c3ccc(CO)cc32)cc1 yielded a composite z-score of -0.135.
Work on O=C1C2C=CC(C(O)C(c3ccccc3)c3ccccc3)N(n3cnnc3)C2C(=O)N1Cc1ccccc1 (stereo not given) yielded a composite z-score of 0.578.
O=C1c2ccccc2[C@@]2(Cc3ccccc3N(CCN3CCOCC3)C2=O)[C@H](c2ccc(CO)cc2)N1Cc1ccccc1 gave a composite z-score of -0.0633.
CC(C)(C)OC(=O)CC[C@]1(C(=O)NCC(O)CO)COC(c2ccc(OCCCO)cc2)=N1 (stereo not given in full) gave a composite z-score of 1.24.
For CN1C(=O)[C@]2(Cc3ccccc3)N=C(c3ccc(OCCCO)cc3)O[C@@H]2c2ccccc21, the composite z-score was 0.265.
O=C1OCCC/C=C\[C@H]2OC34C=CCN(Cn5nnc6ccccc65)C(=O)[C@H]3N(CCO)C(=O)[C@@H]4C12 (stereo not given in full) gave a composite z-score of -0.486.
With CC(C)C(=C=CC[C@@H](O)c1ccccc1OCCO)CCO the composite z-score was 0.285.
Compound N#Cc1ccc(NN2C(C(O)c3c(F)cccc3Cl)C=CC3C(=O)N(c4ccccc4)C(=O)C32)cc1 (stereo not given) has a composite z-score of 1.18.
Compound COC(=O)[C@@]1(Cc2ccccc2)[C@H]2c3cc(C(=O)N4CCCC4)n(Cc4cccc5ccccc45)c3C[C@H]2CN1C(=O)c1ccccc1 has a composite z-score of 2.03.
In the case of COCC(=C=CC[C@@H](O)c1ccccc1OCCO)C[C@@H](O)c1cc(Cl)cc(Cl)c1O, the composite z-score is reported as 0.624.
Work on C=CCOC(=O)[C@@H]1[C@H]2C(=O)O[C@H](c3ccccc3)[C@H](c3ccccc3)N2[C@H](c2ccc(OCCOC(=O)[C@@H]3C[C@@H]4C(=O)N[C@@H](Cc5ccccc5)C(=O)N4[C@@H]3c3ccc(O)cc3)cc2)[C@@]12C(=O)Nc1ccc(I)cc12 yielded a composite z-score of 0.11.
C[C@@H]1ON(c2cccc(C(=O)OC(C)(C)C)c2)[C@H](c2ccc(Br)cc2)[C@H]1C(=O)N1C(=O)OC[C@H]1Cc1ccccc1 gave a composite z-score of 0.625.
Compound O=C1OCCC=C[C@H]2OC34C=CCN(CCN5CCOCC5)C(=O)[C@H]3N(CCCCCCO)C(=O)[C@@H]4C12 (stereo not given in full) has a composite z-score of -0.235.
C=CC[C@@]1(C(N)=O)N=C(c2ccc(OCCCO)cc2)O[C@@H]1c1ccccc1CN=[N+]=[N-] showed a composite z-score of 1.19.
C=CCOC(=O)[C@H]1[C@@H]2C(=O)O[C@@H](c3ccccc3)[C@@H](c3ccccc3)N2[C@@H](c2ccc(OCCOC(=O)[C@H]3C[C@H]4C(=O)N[C@@H](CC(C)C)C(=O)N4[C@H]3c3ccc(O)cc3)cc2)[C@]12C(=O)Nc1ccc(I)cc12 showed a composite z-score of -0.742.
For CCCCN1CC=CC23O[C@@H]4/C=C\CCC(C)OC(=O)C4[C@H]2C(=O)N(CCCCCO)[C@@H]3C1=O (stereo not given in full), the composite z-score was -0.526.
Compound COc1ccc(C(O)C2C=CC3C(=O)NC(=O)C3N2Nc2ccccn2)c2ccccc12 (stereo not given) has a composite z-score of 0.119.
In the case of C=C(COC)/C(=C/C[C@H](OC(=O)c1ccncc1)c1ccc(OCCO)cc1)c1cnc2ccccc2c1, the composite z-score is reported as 1.14.
In the case of C=C(C)C1C(=C)CN([C@H](CO)c2ccccc2)C1=O (stereo not given in full), the composite z-score is reported as -0.0839.
Compound C=CCC(OC(C)=O)[C@@H]1[C@@H](N(Cc2ccc(-c3cccc(C(F)(F)F)c3)o2)C(=O)Cc2ccc(F)cc2)c2cc(OCCCO)ccc2N1C(=O)Cc1ccc(OC)cc1 (stereo not given in full) has a composite z-score of -0.26.
With CC(C)c1ccc(NN2C(C(O)c3cc(C(F)(F)F)cc(C(F)(F)F)c3)C=CC3C(=O)N(c4ccccc4)C(=O)C32)cc1 (stereo not given) the composite z-score was 0.273.
With COc1ccc([Si](C)(C)[C@H]2[C@H](CCn3cc([C@H](O)c4ccccc4)nn3)O[C@@]3(C(=O)N(Cc4cccc(N5CCOC5=O)c4)c4ccccc43)[C@@H]2C)cc1 the composite z-score was -0.0127.
In the case of Cc1ccc(S[C@]2(C(=O)NCC(C)C)CC(=O)N(Cc3cc(C(F)(F)F)cc(C(F)(F)F)c3)[C@@H]2c2ccc(CO)cc2I)cc1, the composite z-score is reported as 0.0584.

From PubChem BioAssay
